Laboratory results reported in the supplement of paper PMC8728848.
Shown is part of a subset that was picked to be rich in the strongest signals.

Tests used:
Assay in all cases: glycan array binding signal (z-score within array); higher = stronger binding
Conditions in all cases: glycan notation: IUPAC condensed, linker removed
[1] = molecular target: Neu5Ac(a2-3)Gal(b1-4)GlcNAc(b1-3)Gal(b1-4)[Fuc(a1-3)]GlcNAc
Outline: (§1)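 The binding signal is a Z-score computed within each array. Data were drawn from 3228 arrays in the Consortium for Functional Glycomics database, restricted to those with a known protein sequence. Scores were averaged over arrays of the same protein sequence at different concentrations or buffers, and over linkers, and negative values can be taken as non-binding.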

[2] = molecular target: Neu5Ac(a2-3)Gal(b1-4)GlcNAc6S
Outline: as §1

[3] = molecular target: Neu5Ac(a2-3)[GalNAc(b1-4)]Gal(b1-4)GlcNAc(b1-3)GalNAc
Outline: as §1

[4] = molecular target: Neu5Ac(a2-6)Gal(b1-4)GlcNAc(b1-3)Gal(b1-4)GlcNAc(b1-3)Gal(b1-4)GlcNAc(b1-2)Man(a1-3)[Neu5Ac(a2-6)Gal(b1-4)GlcNAc(b1-3)Gal(b1-4)GlcNAc(b1-3)Gal(b1-4)GlcNAc(b1-2)Man(a1-6)]GalNAc
Outline: as §1

[5] = molecular target: Neu5Ac(a2-6)Gal(b1-4)GlcNAc(b1-3)Gal(b1-4)GlcNAc(b1-3)[Neu5Ac(a2-6)Gal(b1-4)GlcNAc(b1-3)Gal(b1-4)GlcNAc(b1-6)]GalNAc
Outline: as §1

[6] = molecular target: Neu5Ac(a2-6)Gal(b1-4)GlcNAc(b1-6)GalNAc
Outline: as §1

[7] = molecular target: Neu5Ac(a2-6)Gal(b1-4)GlcNAc(b1-6)[Gal(b1-3)GlcNAc(b1-3)]Gal(b1-4)Glc
Outline: as §1

[8] = molecular target: Neu5Ac(a2-8)Neu5Ac(a2-3)Gal(b1-4)Glc
Outline: as §1

[9] = molecular target: Neu5Ac(a2-8)Neu5Ac(a2-8)Neu5Ac(a2-3)Gal(b1-4)Glc
Outline: as §1

[10] = molecular target: Neu5Ac9Ac(a2-3)Gal(b1-4)GlcNAc
Outline: as §1

[11] = molecular target: Neu5Gc(a2-8)Neu5Gc(a2-3)Gal(b1-4)GlcNAc
Outline: as §1

B1: Protein L(B1-B4) (Finegoldia magna), Q51912 (protein)
chain: KEETPETPETDSEEEVTIKANLIFANGSTQTAEFKGTFEKATSEAYAYADTLKKDNGEYTVDVADKGYTLNIKFAGKEKTPEEPKEEVTIKANLIYADGKTQTAEFKGTFEEATAEAYRYADALKKDNGEYTVDVADKGYTLNIKFAGKEKTPEEPKEEVTIKANLIYADGKTQTAEFKGTFEEATAEAYRYADLLAKENGKYTVDVADKGYTLNIKFAGKEKTPEEPKEEVTIKANLIYADGKTQTAEFKGTFAEATAEAYRYADLLAKENGKYTADLEDGGYTINIRFAG
Q: B1 was tested. Which “glycan array binding signal (z-score)” value [1] did it give?
A: -0.359

Q: And the “glycan array binding signal (z-score)” value [2]?
A: -0.92

Q: And the “glycan array binding signal (z-score)” value [3]?
A: 0.809

Q: What about the “glycan array binding signal (z-score)” value [4] of the same binder?
A: 3.91

Q: What about the “glycan array binding signal (z-score)” value [5] of the same binder?
A: 2.86

Q: What about the “glycan array binding signal (z-score)” value [6] of the same binder?
A: 3.08

Q: And the “glycan array binding signal (z-score)” value [7]?
A: -0.606

Q: And the “glycan array binding signal (z-score)” value [8]?
A: -1.15

Q: And the “glycan array binding signal (z-score)” value [9]?
A: 0.487

Q: What about the “glycan array binding signal (z-score)” value [10] of the same binder?
A: 0.223

Q: And the “glycan array binding signal (z-score)” value [11]?
A: -1.03
